Experimental data from PubChem BioAssay AID588453 (National Center for Advancing Translational Sciences (NCATS), 2011).
Out of some 390,000 compounds screened, about 4,000 (1%) were called active. A call without a number means that no potency is given here. Another 4% or so got no clear call; they are omitted. The sample holds actives, similar compounds and a random draw of the others, so the mix is not that of the screen. The call rests on the fitted dose curve; in most records, active means well fitted inhibition curve with a large enough effect; inconclusive means small, poorly fitted or top-dose-only effect; inactive means no such curve, though single readings can be large or run the other way.

Each molecule was assayed against Thioredoxin reductase 1, cytoplasmic (Rattus norvegicus) (UniProt O89049) (assay: qHTS Assay for Inhibitors of Mammalian Selenoprotein Thioredoxin Reductase 1 (TrxR1): qHTS). Settings: recombinant rTrxR1, NADPH fluorescence consumption, selenite substrate; series mostly up to 114 µM.
In short: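 Rat TrxR1 (90 nM in the dispensed reagent) was pre-reduced with 400 uM NADPH for 5 min at room temperature, then incubated with compound for 15 min. After 400 uM selenite was added, NADPH fluorescence (Ex 340/Em 450 nm) was followed for 8 min.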
Further: nearly all actives have a fitted effect of over 65% in size.
Potency means the concentration at half of the fitted maximal effect.

Sequence of Thioredoxin reductase 1, cytoplasmic (Rattus norvegicus) (O89049 whole entry, looked up): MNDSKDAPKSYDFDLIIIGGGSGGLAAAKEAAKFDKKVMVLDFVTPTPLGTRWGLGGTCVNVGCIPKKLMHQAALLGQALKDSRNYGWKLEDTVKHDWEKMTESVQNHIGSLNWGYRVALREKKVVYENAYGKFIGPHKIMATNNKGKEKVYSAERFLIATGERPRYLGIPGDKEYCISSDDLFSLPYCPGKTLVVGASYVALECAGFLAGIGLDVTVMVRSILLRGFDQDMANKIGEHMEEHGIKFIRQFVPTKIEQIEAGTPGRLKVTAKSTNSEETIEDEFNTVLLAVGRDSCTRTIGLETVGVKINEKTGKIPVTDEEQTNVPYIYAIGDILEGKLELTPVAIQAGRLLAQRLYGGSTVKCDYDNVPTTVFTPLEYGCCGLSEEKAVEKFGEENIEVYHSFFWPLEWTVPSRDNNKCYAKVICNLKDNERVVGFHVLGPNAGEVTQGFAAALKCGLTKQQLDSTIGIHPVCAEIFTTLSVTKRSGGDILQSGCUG

Row | SMILES | Potency
1 | CC(C)(C)n1nnnc1C(c1ccc(Cl)cc1)N1CCSCC1 (stereo not drawn) | inactive
2 | CCN(CC(=O)Nc1ccccc1OC)C(=O)Cn1cnc2ccccc2c1=O | inactive
3 | O=C(c1ccc(Br)cc1)N(Cc1cccs1)c1ccc(F)cc1 | inactive
4 | C[C@@H]1NC(=O)c2cc([N+](=O)[O-])cc(F)c2NCCC[C@@H](C(N)=O)NC(=O)[C@H](CC(N)=O)NC1=O | inactive
5 | O=C(NCCN1CCN(C(=O)c2cccc([N+](=O)[O-])c2)CC1)C(=O)NCc1ccc(Cl)cc1 | inactive
6 | Cc1cccc(-n2ncc(Cl)c(Cl)c2=O)c1 | 44.7 µM (active)
7 | CCOc1ccc(CNC(=O)c2ccc(CS(=O)c3ccccc3)o2)cc1 (stereo not drawn) | inactive
8 | O=C(Nc1ccccc1C(F)(F)F)c1nc(S(=O)(=O)Cc2ccccc2F)ncc1Cl | 2.82 µM (active)
9 | CC(C)N(C(=O)CN1CCN(S(=O)(=O)c2ccc(Br)s2)CC1)C(C)C | inactive
10 | COc1ccc(CCNc2nc(-c3ccc(F)cc3)cc(C(F)(F)F)n2)cc1OC | inactive
11 | Cc1oc(-c2ccccc2)nc1Cn1c(SCc2cccc(C(F)(F)F)c2)nc2cccnc21 | inactive
12 | COc1cc2ccccc2cc1C(=O)Nc1cccc(-c2nc3ccccc3o2)c1 | inactive
13 | Cc1ccc(C2C(C#N)C(C#N)N3CCCN23)cc1 (stereo not drawn) | 22.4 µM (active)
14 | Cc1nn(CC(=O)O)c(=O)c2cc3cc(F)ccc3n12 | inactive
15 | CC1(C)Cc2ccccc2-c2c[nH]c(=O)n21 | inactive
16 | CSc1n[nH]c(-c2ccco2)n1 | inactive
17 | CC(C)c1ccc(C2C(C(=O)c3ccco3)=C(O)C(=O)N2CC2CCCO2)cc1 (stereo not drawn) | inactive
18 | Cn1cnc([N+](=O)[O-])c1Sc1n[nH]c(N)n1 | 12.6 µM (active)
19 | COc1ccc(-c2nc3sc(CCNS(=O)(=O)c4ccc(F)c(C)c4)c(C)n3n2)cc1 | inactive
20 | Cc1ccc(C)c(S(=O)(=O)c2nnn3c2nc(N2CCOCC2)c2sccc23)c1 | inactive
21 | Cc1cccc(NC(=O)c2nc(S(=O)(=O)Cc3ccccc3)ncc2Cl)c1 | 5.62 µM (active)
22 | C(=Nc1ccc(/C=C/c2ccnc3ccccc23)cc1)c1cc2c3c(c1)CCCN3CCC2 | inactive
23 | C/C=C\C=C\C(=O)N1CC2(CC(c3cccc(NC(=O)/C(C)=C\C)c3)=NO2)C[C@H]1C(N)=O (stereo partly drawn) | 50.1 µM (active)
24 | CCCCCCCC(=O)NC(Nc1ccccc1OC)C(Cl)(Cl)Cl (stereo not drawn) | inactive
25 | C/[N+]([O-])=C\c1ccc([N+](=O)[O-])o1 | 11.2 µM (active)
26 | CC1(C)C(=O)Nc2ccccc2N1C(=O)COC(=O)Cn1cnc2ccccc2c1=O | inactive
27 | CC(C)(C(=O)NO)c1ccccc1 | inactive
28 | Cc1ccc(CNC(=O)C2(C(F)(F)F)C/C(=C\Cc3ccccc3)CCCO2)o1 (stereo not drawn) | 28.2 µM (active)
